The campaign covered roughly 5,500 compounds. About 2,000 (36%) were called active. Roughly 18% stayed inconclusive and do not appear here. Rule as the data show it: active = normalized growth mostly below about 0.91 (no sharp cut-off); inconclusive = no clear call, values can overlap the other calls; inactive = mostly above about 0.92. This is one part of the list.
Test: chemical genetic growth profiling, strain panel (AID 1159580);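 also: tested at 20 µM; growth read once vehicle control cultures reached saturation at 30 °C; 1 = growth at the plate median or of vehicle wells; lower values mean less growth of the strain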
Details: S. cerevisiae deletion strains, growth OD

Measured: normalized growth

Cn1cnc2c(NC3CCCC3)ncnc21
inactive: locus YAL013W, strain DEP1, stronger effect = lower value 0.992 | locus YAL040C, strain CLN3, stronger effect = lower value 0.993 | locus YCL061C, strain MRC1 (second series), stronger effect = lower value 1 | locus YDR150W, strain NUM1, stronger effect = lower value 0.999 | locus YDR363W, strain ESC2, stronger effect = lower value 1 | locus YER002W, strain NOP16, stronger effect = lower value 1.01 | locus YMR263W, strain SAP30, stronger effect = lower value 1 | locus YMR307W, strain GAS1, stronger effect = lower value 0.989 | locus YNL128W, strain TEP1, stronger effect = lower value 1 | locus YNL153C, strain GIM3, stronger effect = lower value 1.02 | locus YNL175C, strain NOP13, stronger effect = lower value 1.04 | locus YNL197C, strain WHI3, stronger effect = lower value 1 | locus YNL224C, strain SQS1, stronger effect = lower value 0.997 | locus YOR083W, strain WHI5 (second series), stronger effect = lower value 0.984

Source: PubChem BioAssay AID1159580 (chemical genetic matrix, 2015)
